# Reference: the supplement of paper PMC8371130
# Counter-ions that a name gives are not always drawn.
# Tested on: HL-1
# Test: relative cell viability (CellTiter-Glo) vs DMSO control (% of DMSO control); higher = more viable cells
# Summary of the method: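 HL-1 mouse atrial cardiomyocytes were plated in 384-well plates at 1000 cells per well together with compounds at 40, 200, 1000 or 5000 nM in 0.01% DMSO. One day later, cells went to a hypoxic workstation (1% O2) for 48 h, then were reoxygenated for 24 h in a normal incubator, or stayed in normoxia for the same time. Cell viability was read by CellTiter-Glo luminescence and normalised to vehicle-treated control cells.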
# [1] = oxygen condition: hypoxia 48 h (1% O2) + reoxygenation 24 h, 40 nM
# [2] = oxygen condition: hypoxia 48 h (1% O2) + reoxygenation 24 h, 200 nM
# [3] = oxygen condition: hypoxia 48 h (1% O2) + reoxygenation 24 h, 1000 nM
# [4] = oxygen condition: hypoxia 48 h (1% O2) + reoxygenation 24 h, 5000 nM
# [5] = oxygen condition: normoxia 72 h, 40 nM
# [6] = oxygen condition: normoxia 72 h, 200 nM
# [7] = oxygen condition: normoxia 72 h, 1000 nM
# [8] = oxygen condition: normoxia 72 h, 5000 nM
SMILES,relative cell viability [1],relative cell viability [2],relative cell viability [3],relative cell viability [4],relative cell viability [5],relative cell viability [6],relative cell viability [7],relative cell viability [8]
CCOC(=O)c1ccc(OC(=O)CCCCCNC(=N)N)cc1 [Gabexate mesylate],107,105,112,108,101,98.9,109,110
Cc1cc(C#N)cc(C)c1Oc1nc(Nc2ccc(C#N)cc2)nc(N)c1Br [Etravirine],106,103,109,111,108,111,115,110
Cc1ccc(C(=O)C(C)CN2CCCCC2)cc1 (stereo not drawn) [Tolperisone HCl],107,107,109,108,107,114,81.5,111
Cc1c(-c2ccc(O)cc2)n(Cc2ccc(OCCN3CCCCCC3)cc2)c2ccc(O)cc12 [Bazedoxifene HCl],107,99.8,101,84.1,98.6,97.9,105,45.6
CN(C)CCN(Cc1ccccc1)c1ccccn1 [Tripelennamine HCl],97.8,87.6,88,103,93,91.8,94.1,105
CC(=O)OCC(=O)[C@@]12OC(C)(C)O[C@@H]1C[C@H]1[C@@H]3C[C@H](F)C4=CC(=O)C=C[C@]4(C)[C@@]3(F)[C@@H](O)C[C@@]12C [Fluocinonide],93.4,91.8,89.8,99,92.3,88.7,89.5,91.2
CCOC(=O)[C@H](CCc1ccccc1)N[C@H]1CCCN2CCC[C@@H](C(=O)O)N2C1=O [Cilazapril monohydrate],97.6,97.3,94.1,113,105,106,98.7,115
Clc1ccc2c(c1)C(N1CCNCC1)=Nc1ccccc1O2 [Amoxapine],102,100,104,109,98.5,105,111,113
Nc1nc2[nH]cnc2c(=S)[nH]1 [Thioguanine],97.1,79.2,65.6,24.5,82.9,75.5,64,22.5
CN1CCC[C@H]1c1cccnc1 [Nicotine Ditartrate],97.5,99.9,106,113,104,104,103,109
O=C(Nc1ccccc1)OCC(CN1CCCCC1)OC(=O)Nc1ccccc1 (stereo not drawn) [Diperodon HCl],103,101,104,98.6,87.5,107,103,109
CCCCc1oc2ccccc2c1C(=O)c1cc(I)c(OCCN(CC)CC)c(I)c1 [Amiodarone HCl],99.8,95.4,103,110,102,110,106,116
CC(C)C[C@H](NC(=O)[C@@H](O)[C@H](N)Cc1ccccc1)C(=O)O [Ubenimex],99.1,95.6,98.2,103,101,98.8,99.7,108
CC[C@H](C)C(=O)O[C@H]1C[C@H](O)C=C2C=C[C@H](C)[C@H](CC[C@@H](O)C[C@@H](O)CC(=O)O)[C@H]21 [Pravastatin sodium],99.1,94.4,84.7,19.8,96.8,95.9,70.7,6.81
CCN(CC)CCNC(=O)c1c(C)[nH]c(/C=C2\C(=O)Nc3ccc(F)cc32)c1C [Sunitinib Malate],106,109,107,115,105,119,114,111
Cc1ccc(Nc2nccc(N(C)c3ccc4c(C)n(C)nc4c3)n2)cc1S(N)(=O)=O [Pazopanib HCl],94.1,106,105,109,103,113,104,109
Cc1cc(C)nc(NS(=O)(=O)c2ccc(N)cc2)n1 [Sulfamethazine],102,104,104,112,94.6,104,105,119
CC1=CC(=O)c2ccccc2C1=O [Menadione],100,98.2,102,109,101,104,101,106
O=C(O)C[C@H](O)C[C@H](O)/C=C/c1c(C2CC2)nc2ccccc2c1-c1ccc(F)cc1 [Pitavastatin calcium],109,109,85.5,7.03,117,109,88.9,4.53
O=C(O[C@H]1CN2CCC1CC2)N1CCc2ccccc2[C@@H]1c1ccccc1 [Solifenacin succinate],110,111,115,106,104,112,105,113
Clc1ccc(C(Cn2ccnc2)OCc2ccc(Sc3ccccc3)cc2)c(Cl)c1 (stereo not drawn) [Fenticonazole nitrate],102,102,105,107,102,98,101,104
